Where “and” joins values, the source holds several entries; their conditions need not be identical. Equal values may be shown once. Results filed as inconclusive are left out. Some structures have more than one record in an assay (separate samples or runs), and their calls can disagree. Calls of active or inactive are those of the source. Unless noted, calls follow the shape of the dose curve; as a rule, active = well fitted curve in the direction sought with a large enough effect in the repeat runs; inconclusive = weak or mixed curves; inactive = no such curve, though single readings can be large; an effect the other way counts as inactive or inconclusive.
Columns and labels:
[1] = Human pregnane X receptor (PXR) small molecule agonists, qHTS cell viability counter screen (AID 1346977); also: nearly all actives have a fitted effect of over 50% in size
Procedure, shortened: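 PXR-Luc HepG2 cells in medium with 5% charcoal-stripped FBS were pre-incubated 5hr, then exposed to compounds for 24hr at 37C. Viability was read in the same wells by CellTiter-Fluor fluorescence, reagent added after 23hr with a 1hr incubation.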

[2] = Caspase-3/7 induction in HepG2 cells by small molecules, qHTS assay (AID 1346978); also: nearly all actives have a fitted effect of over 15% in size
Procedure, shortened: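 Wild-type HepG2 cells (2,000/well) were settled 5 h at 37 C, 5% CO2, then exposed to compounds in DMSO for 17 h. Caspase-3/7 activity was read by luminescence 30 min after adding Caspase-Glo 3/7 reagent at room temperature.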

[3] = Caspase-3/7 induction in CHO-K1 cells by small molecules, qHTS cell viability counter screen (AID 1346979); also: nearly all actives have a fitted effect of over 35% in size
Procedure, shortened: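 Wild-type CHO-K1 cells were seeded at 1,500 per well, rested 5hr at 37 C, then exposed to compounds in DMSO. After 16hr, CellTiter-Fluor reagent was added and fluorescence read 1hr later as the viability measure.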

[4] = Caspase-3/7 induction in CHO-K1 cells by small molecules, qHTS assay (AID 1346980); also: nearly all actives have a fitted effect of over 15% in size
Procedure, shortened: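 Wild-type cells were seeded at 1,500 per well and settled 5 hr at 37 C, 5% CO2, then exposed to DMSO-dissolved compounds for 17 hr. Caspase-Glo 3/7 reagent was added, and luminescence was read after 30min at room temperature.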

[5] = Caspase-3/7 induction in HepG2 cells by small molecules, qHTS cell viability counter screen (AID 1346981); also: series mostly up to about 92 µM; nearly all actives have a fitted effect of over 30% in size
Procedure, shortened: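 Viability determined by CellTiter-Fluor fluorescence in HepG2 wells also used for the luminescent Caspase-Glo 3/7 read. Compounds were present for 16 hr at 37 C, 5% CO2 before reagent addition.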

[6] = biological target: Nuclear receptor subfamily 1 group I member 2 (Homo sapiens) (UniProt O75469); experiment: Human pregnane X receptor (PXR) small molecule agonists, qHTS assay (AID 1346982); also: nearly all actives have a fitted effect of over 35% in size; also: potency is read from the fitted curve at half-maximal effect
Nuclear receptor subfamily 1 group I member 2 (Homo sapiens), sequence (O75469 whole entry, looked up): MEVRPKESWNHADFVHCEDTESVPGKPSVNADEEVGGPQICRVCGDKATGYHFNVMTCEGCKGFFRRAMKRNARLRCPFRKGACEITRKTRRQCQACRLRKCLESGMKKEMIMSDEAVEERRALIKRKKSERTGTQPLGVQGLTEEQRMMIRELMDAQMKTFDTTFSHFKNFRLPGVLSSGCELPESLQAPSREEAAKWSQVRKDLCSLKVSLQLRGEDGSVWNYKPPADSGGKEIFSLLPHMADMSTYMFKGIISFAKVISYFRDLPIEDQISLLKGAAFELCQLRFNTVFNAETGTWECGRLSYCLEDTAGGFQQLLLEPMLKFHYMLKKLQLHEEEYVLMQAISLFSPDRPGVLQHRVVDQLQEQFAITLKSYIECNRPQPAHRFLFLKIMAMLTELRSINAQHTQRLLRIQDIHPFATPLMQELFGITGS
Procedure, shortened: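 Compound-induced hPXR transactivation of a CYP3A4 luciferase reporter was scored in HepG2 PXR-Luc cells over 24 hr at 37 C, 5% CO2, by luminescence.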

[7] = biological target: Nuclear receptor subfamily 1 group I member 2 (Rattus norvegicus) (UniProt Q9R1A7); experiment: Rat pregnane X receptor (rPXR) activation by small molecules, qHTS assay (AID 1346983); settings: rPXR luciferase reporter cells, One-Glo luminescence, 24 h; stronger effect = higher value; also: nearly all actives have a fitted effect of over 20% in size
Nuclear receptor subfamily 1 group I member 2 (Rattus norvegicus), sequence (Q9R1A7 whole entry, looked up): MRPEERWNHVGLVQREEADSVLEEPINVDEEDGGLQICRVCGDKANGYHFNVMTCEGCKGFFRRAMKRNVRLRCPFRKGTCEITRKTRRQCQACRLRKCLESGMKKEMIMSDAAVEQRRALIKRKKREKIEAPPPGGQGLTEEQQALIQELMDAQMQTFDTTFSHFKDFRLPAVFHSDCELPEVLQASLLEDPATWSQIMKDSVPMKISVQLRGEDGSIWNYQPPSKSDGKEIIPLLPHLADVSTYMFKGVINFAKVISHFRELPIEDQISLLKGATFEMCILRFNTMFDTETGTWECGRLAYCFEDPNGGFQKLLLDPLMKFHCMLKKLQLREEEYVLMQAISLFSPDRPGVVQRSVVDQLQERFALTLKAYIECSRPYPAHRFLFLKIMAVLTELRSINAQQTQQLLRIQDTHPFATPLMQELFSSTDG
Procedure, shortened: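 Cell-based rPXR luciferase reporter assay, 2,000 cells per well, rested 5hr at 37 C before compound addition in DMSO, then 24 hr at 37 C. One-Glo reagent was added and luminescence read after 30 min at room temperature.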

[8] = biological target: Nuclear receptor subfamily 1 group I member 2 (Homo sapiens) (UniProt O75469); experiment: CYP3A4 induction through human pregnane X receptor (PXR) by small molecules, qHTS assay (AID 1346984); also: nearly all actives have a fitted effect of over 40% in size
Procedure, shortened: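 Readings come from a luciferase reporter: DPX-2 cells, which are HepG2 cotransfected with PXR and a CYP3A4-promoter construct, were exposed to test compounds for 24 h at 37C before One-Glo detection.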

[9] = biological target: Acetylcholinesterase (Homo sapiens) (UniProt P22303); experiment: Acetylcholinesterase (AChE) small molecule antagonists: colormetric cell-based qHTS assay (AID 1347395; calls by dose curve; also: nearly all actives have a fitted effect of over 30% in size; also: potency is read from the fitted curve at half-maximal effect)
Acetylcholinesterase (Homo sapiens), sequence (P22303 whole entry, looked up): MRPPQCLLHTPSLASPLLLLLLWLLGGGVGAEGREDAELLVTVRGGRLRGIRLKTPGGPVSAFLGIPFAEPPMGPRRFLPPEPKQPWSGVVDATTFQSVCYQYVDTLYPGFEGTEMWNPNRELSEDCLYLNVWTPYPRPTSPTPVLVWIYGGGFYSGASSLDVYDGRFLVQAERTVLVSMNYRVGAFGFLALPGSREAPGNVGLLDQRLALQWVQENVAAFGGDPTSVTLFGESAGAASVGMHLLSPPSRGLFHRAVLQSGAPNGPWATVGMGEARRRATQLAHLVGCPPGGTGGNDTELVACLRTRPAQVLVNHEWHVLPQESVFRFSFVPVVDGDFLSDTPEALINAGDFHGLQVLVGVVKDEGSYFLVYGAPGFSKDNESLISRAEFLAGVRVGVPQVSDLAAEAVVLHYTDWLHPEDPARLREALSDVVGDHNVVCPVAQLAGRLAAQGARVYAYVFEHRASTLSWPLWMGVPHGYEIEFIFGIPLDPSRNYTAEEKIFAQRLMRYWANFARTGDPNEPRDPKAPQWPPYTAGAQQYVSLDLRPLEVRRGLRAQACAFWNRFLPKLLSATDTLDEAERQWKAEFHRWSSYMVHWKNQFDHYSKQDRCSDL
Procedure, shortened: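 SH-SY5Y cells, plated overnight at 37 C, were exposed to compounds for 30 min at 37 C and 5% CO2. Acetylthiocholine plus DTNB was then added, and thiocholine from endogenous AChE was quantified colorimetrically after 90 min at 37 C.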

[10] = biological target: Acetylcholinesterase (Homo sapiens) (UniProt P22303); experiment: Acetylcholinesterase (AChE) small molecule antagonists: fluorescence cell-based qHTS assay (AID 1347398; calls by dose curve; also: nearly all actives have a fitted effect of over 50% in size; also: potency is read from the fitted curve at half-maximal effect); settings: Potency: AChE activity; outcome: AChE activity
Procedure, shortened: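 Thiocholine generated from acetylthiocholine by SH-SY5Y cell AChE is detected with Thiolite Green (Ex/Em 490/520 nm) after 40 min at room temperature, following 30 min compound pretreatment at 37 C.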

[11] = biological target: Acetylcholinesterase (Homo sapiens) (UniProt P22303); experiment: Acetylcholinesterase (AChE) small molecule antagonists: enzyme-based qHTS assay with human liver microsomes (AID 1347399; calls by dose curve; also: nearly all actives have a fitted effect of over 60% in size); settings: Potency: qHTS inhibition; outcome: qHTS inhibition
Procedure, shortened: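 Recombinant human AChE (50 mU/mL in the enzyme mix) and human liver microsomes (0.25 mg/mL final) were preincubated with compound and NADPH (0.25 mg/mL final) for 30 min at 37 C. Acetylthiocholine/DTNB was then added; thiocholine was read colorimetrically after 10 min at room temperature.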

[12] = biological target: Cytochrome P450 2C9 (Homo sapiens) (UniProt P11712); experiment: Cytochrome P450 Family 2 Subfamily C Member 9 (CYP2C9) small molecule antagonists: luciferase reporter qHTS assay (AID 1671198); also: nearly all actives have a fitted effect of over 50% in size; also: potency is read from the fitted curve at half-maximal effect
Cytochrome P450 2C9 (Homo sapiens), sequence (P11712 whole entry, looked up): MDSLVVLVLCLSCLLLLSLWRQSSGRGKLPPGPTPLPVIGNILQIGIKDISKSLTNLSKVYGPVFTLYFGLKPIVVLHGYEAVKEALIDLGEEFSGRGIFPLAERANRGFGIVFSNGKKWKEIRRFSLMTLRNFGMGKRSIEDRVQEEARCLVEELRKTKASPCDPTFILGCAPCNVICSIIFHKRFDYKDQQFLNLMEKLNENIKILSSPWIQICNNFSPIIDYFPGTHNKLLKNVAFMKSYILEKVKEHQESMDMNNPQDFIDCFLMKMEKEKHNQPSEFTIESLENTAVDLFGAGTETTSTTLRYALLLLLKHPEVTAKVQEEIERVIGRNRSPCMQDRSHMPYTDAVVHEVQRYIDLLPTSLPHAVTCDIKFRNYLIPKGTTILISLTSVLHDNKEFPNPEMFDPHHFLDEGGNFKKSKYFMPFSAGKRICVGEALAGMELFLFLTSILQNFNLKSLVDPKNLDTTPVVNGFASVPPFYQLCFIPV
Procedure, shortened: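 CYP2C9 activity was measured with a P450-Glo proluciferin substrate. Enzyme–substrate mix was held with compound for 10 min at room temperature, then NADPH regeneration solution was added for 1 h at 37C. Luciferin product was read as luminescence.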

[13] = biological target: Voltage-gated inwardly rectifying potassium channel KCNH2 (Homo sapiens) (UniProt Q12809); experiment: Human Ether-a-go-go-Related Gene (hERG) channel small molecule antagonists: fluorescence cell-based qHTS assay (AID 1671200); also: nearly all actives have a fitted effect of over 50% in size; also: potency is read from the fitted curve at half-maximal effect
Voltage-gated inwardly rectifying potassium channel KCNH2 (Homo sapiens), sequence (Q12809 whole entry, looked up): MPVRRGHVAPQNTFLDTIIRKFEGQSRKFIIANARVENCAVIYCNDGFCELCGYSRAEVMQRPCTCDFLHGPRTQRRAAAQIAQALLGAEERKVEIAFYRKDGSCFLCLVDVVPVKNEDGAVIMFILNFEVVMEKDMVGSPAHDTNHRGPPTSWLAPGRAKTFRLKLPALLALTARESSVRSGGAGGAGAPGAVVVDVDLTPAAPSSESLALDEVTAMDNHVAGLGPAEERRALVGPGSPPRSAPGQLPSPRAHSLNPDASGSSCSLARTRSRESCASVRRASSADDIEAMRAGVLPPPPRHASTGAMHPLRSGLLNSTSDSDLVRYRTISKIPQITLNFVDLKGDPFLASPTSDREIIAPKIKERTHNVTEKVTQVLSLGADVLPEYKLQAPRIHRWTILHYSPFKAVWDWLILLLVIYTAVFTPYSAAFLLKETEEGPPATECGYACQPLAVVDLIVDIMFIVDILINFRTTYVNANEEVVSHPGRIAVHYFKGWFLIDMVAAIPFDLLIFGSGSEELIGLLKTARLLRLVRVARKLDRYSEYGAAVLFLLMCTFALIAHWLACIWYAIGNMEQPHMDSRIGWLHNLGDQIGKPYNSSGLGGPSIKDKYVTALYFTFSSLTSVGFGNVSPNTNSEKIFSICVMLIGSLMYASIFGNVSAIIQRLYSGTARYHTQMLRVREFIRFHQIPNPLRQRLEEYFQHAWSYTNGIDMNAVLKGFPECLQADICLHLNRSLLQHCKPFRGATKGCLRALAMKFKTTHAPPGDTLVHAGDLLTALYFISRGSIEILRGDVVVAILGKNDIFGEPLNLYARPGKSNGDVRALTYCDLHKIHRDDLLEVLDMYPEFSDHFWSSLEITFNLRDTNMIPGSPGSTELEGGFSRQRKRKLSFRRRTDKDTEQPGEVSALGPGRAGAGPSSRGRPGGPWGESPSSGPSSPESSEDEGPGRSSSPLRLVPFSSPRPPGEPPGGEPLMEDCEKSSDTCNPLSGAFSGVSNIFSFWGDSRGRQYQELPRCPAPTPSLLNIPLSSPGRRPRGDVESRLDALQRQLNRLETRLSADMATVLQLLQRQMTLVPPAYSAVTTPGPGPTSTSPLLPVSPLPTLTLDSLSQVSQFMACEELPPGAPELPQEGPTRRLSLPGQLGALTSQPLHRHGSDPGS
Procedure, shortened: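 U2OS cells expressing the channel were plated at 1000 cells/well, incubated overnight at 37 C, then loaded with FluxOR II thallium-sensitive dye for 1 h at room temperature in the dark, with a further 10 min at room temperature before stimulation.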

[14] = biological target: Acetylcholinesterase (Homo sapiens) (UniProt P22303); experiment: Acetylcholinesterase (AChE) small molecule antagonists: enzyme-based qHTS assay (AID 1347397; calls by dose curve; also: nearly all actives have a fitted effect of over 55% in size; also: potency is read from the fitted curve at half-maximal effect); settings: Potency: AChE enzyme activity inhibition; outcome: AChE enzyme activity inhibition
Procedure, shortened: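 Human recombinant acetylcholinesterase; substrate acetylthiocholine; thiocholine quantified with DTNB (colorimetric). Compound preincubation 30 min RT; reaction 10 min RT.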

[15] = biological target: Cytochrome P450 2D6 (Homo sapiens) (UniProt P10635); experiment: Cytochrome P450 Family 2 Subfamily D Member 6 (CYP2D6) small molecule antagonists: luciferase reporter qHTS assay (AID 1671196); also: nearly all actives have a fitted effect of over 50% in size; also: potency is read from the fitted curve at half-maximal effect
Cytochrome P450 2D6 (Homo sapiens), sequence (P10635 whole entry, looked up): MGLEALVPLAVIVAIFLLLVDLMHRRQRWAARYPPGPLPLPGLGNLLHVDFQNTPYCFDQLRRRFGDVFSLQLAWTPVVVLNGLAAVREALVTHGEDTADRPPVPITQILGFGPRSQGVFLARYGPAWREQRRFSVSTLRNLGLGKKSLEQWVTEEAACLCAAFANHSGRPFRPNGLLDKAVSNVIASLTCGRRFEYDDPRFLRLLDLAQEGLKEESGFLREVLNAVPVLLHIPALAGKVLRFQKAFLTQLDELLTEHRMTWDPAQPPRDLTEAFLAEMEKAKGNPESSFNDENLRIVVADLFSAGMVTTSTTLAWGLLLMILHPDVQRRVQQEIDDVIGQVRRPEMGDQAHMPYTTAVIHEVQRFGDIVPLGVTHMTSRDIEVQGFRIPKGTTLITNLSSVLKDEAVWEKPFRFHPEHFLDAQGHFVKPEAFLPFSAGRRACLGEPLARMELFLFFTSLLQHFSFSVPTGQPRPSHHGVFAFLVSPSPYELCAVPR
Procedure, shortened: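 Each well received CYP2D6 with its proluciferin substrate and chemical, sat 10 min, then got NADPH regeneration solution for 1 h at room temperature. Luminescence in RLU served as the activity measure.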

[16] = biological target: Cytochrome P450 2C19 (Homo sapiens) (UniProt P33261); experiment: Cytochrome P450 Family 2 Subfamily C Member 19 (CYP2C19) small molecule antagonists: luciferase reporter qHTS assay (AID 1671197); also: nearly all actives have a fitted effect of over 65% in size; also: potency is read from the fitted curve at half-maximal effect
Cytochrome P450 2C19 (Homo sapiens), sequence (P33261 whole entry, looked up): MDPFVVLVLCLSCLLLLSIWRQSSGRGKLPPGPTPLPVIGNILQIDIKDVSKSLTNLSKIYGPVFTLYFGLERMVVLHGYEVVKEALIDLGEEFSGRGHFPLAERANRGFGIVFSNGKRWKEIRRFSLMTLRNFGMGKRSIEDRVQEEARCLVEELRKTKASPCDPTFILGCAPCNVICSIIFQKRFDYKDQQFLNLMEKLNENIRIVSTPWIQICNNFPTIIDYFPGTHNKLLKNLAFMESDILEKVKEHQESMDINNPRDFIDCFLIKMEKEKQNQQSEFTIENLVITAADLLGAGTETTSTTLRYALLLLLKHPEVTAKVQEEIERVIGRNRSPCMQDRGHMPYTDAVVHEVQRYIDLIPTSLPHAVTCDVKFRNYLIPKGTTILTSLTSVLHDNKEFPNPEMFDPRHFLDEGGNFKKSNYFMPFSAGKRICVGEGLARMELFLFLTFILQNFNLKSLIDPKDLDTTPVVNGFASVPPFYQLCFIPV
Procedure, shortened: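 Compounds were tested on CYP2C19 activity via proluciferin conversion to luciferin. The 37C, 1 h reaction followed NADPH addition; detection reagent stopped it.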

[17] = biological target: Cytochrome P450 1A2 (Homo sapiens) (UniProt P05177); experiment: Cytochrome P450 Family 1 Subfamily A Member 2 (CYP1A2) small molecule antagonists: luciferase reporter qHTS assay (AID 1671199); also: nearly all actives have a fitted effect of over 50% in size; also: potency is read from the fitted curve at half-maximal effect
Cytochrome P450 1A2 (Homo sapiens), sequence (P05177 whole entry, looked up): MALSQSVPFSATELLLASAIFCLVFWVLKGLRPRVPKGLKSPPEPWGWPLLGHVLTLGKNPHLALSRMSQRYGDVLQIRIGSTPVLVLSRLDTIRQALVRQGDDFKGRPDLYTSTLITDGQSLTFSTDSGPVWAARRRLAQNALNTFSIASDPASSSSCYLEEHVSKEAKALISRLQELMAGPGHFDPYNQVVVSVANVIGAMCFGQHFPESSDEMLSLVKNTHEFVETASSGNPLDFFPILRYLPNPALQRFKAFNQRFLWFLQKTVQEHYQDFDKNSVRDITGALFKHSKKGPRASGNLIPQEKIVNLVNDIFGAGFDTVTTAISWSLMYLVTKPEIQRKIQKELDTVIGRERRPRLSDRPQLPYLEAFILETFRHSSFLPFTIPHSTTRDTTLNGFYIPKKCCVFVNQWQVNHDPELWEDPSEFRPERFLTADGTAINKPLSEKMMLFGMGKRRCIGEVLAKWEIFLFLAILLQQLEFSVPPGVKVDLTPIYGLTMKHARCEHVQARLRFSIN
Procedure, shortened: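 Enzymatic CYP1A2 assay, human, luminescent: 10 min compound–enzyme–substrate preincubation, 1 h NADPH-dependent turnover, 20 min detection step, room temperature throughout. Reduced light indicates lower CYP1A2 activity.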

[18] = biological target: Cytochrome P450 3A4 (Homo sapiens) (UniProt P08684); experiment: Cytochrome P450 Family 3 Subfamily A Member 4 (CYP3A4) small molecule antagonists: luciferase reporter qHTS assay (AID 1671201); also: nearly all actives have a fitted effect of over 50% in size; also: potency is read from the fitted curve at half-maximal effect
Procedure, shortened: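 P450-Glo CYP3A4 system with proluciferin substrate; compounds preincubated 10 min RT with enzyme-substrate mix, then NADPH regeneration added for 1 h RT. Detection reagent 20 min, luminescence read as relative luminescence units.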

[19] = biological target: Nuclear receptor subfamily 1 group I member 2 (Homo sapiens) (UniProt O75469); experiment: Human pregnane X receptor (PXR) activation by small molecules, qHTS assay (AID 1346985); also: nearly all actives have a fitted effect of over 40% in size
Procedure, shortened: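 DPX-2 cells (HepG2 co-transfected with a PXR response element and a CYP3A4-promoter luciferase construct) were seeded at 2,000 per well, rested 5 hr at 37C, then exposed to DMSO-dissolved compounds for 24 hr. Activation was read as luciferase luminescence.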
% is scaled to controls: 0 for no effect and ±100 for the full control effect.

CCOC(=O)c1cncn1C(C)c1ccccc1 (stereo not given)
inactive: Potency [1] | Potency [2] | Potency [3] | Potency [4] | Potency [5] | max activation [7] 0.791% | outcome [8] | Potency [9] | Potency [10] | Potency [11] | Potency [13]
active: Potency [6] 26.6 µM | Potency [12] 12.3 µM

CN1C(=O)CN=C(c2ccccc2)c2cc([N+](=O)[O-])ccc21
inactive: Potency [1] | Potency [2] | Potency [3] | Potency [4] | Potency [5] | Potency [6] | max activation [7] 8.45% | outcome [8] | Potency [9] | Potency [14] | Potency [10] | Potency [11] | Potency [15] | Potency [16] | Potency [17] | Potency [13] | Potency [18]

CCSCc1ccccc1OC(=O)NC
active: Potency [9] 10 µM | Potency [14] 20 µM | Potency [10] 22.4 µM | Potency [17] 63.3 µM
inactive: Potency [1] | Potency [2] | Potency [3] | Potency [4] | Potency [5] | Potency [6] | Potency [11] | Potency [15] | Potency [13] | Potency [18]

CCOC(=O)C1OC1(C)c1ccccc1 (stereo not given)
inactive: Potency [1] | Potency [2] | Potency [3] | Potency [4] | Potency [5] | Potency [6] | Potency [9] | Potency [14] | Potency [10] | Potency [11] | Potency [13] | Potency [18]
active: Potency [16] 35.9 µM and 71 µM
71.6 µM (active) and inactive: Potency [15]

Nc1ccc2c(c1)Cc1ccccc1-2
inactive: Potency [1] | Potency [2] | Potency [3] | Potency [4] | Potency [5] | Potency [9] | Potency [14] | Potency [10] | Potency [11] | Potency [13]
active: Potency [6] 27.1 µM | Potency [15] 62.9 µM | Potency [16] 8.88 µM | Potency [12] 15.8 µM | Potency [17] 1.25 µM | Potency [18] 14.1 µM

C=CCN1C[C@H](C)N([C@H](c2ccc(C(=O)N(CC)CC)cc2)c2cccc(OC)c2)C[C@H]1C
inactive: Potency [1] | Potency [2] | Potency [3] | Potency [4] | Potency [5] | max activation [7] 5.88% | outcome [8] | Potency [9] | Potency [14] | Potency [10] | Potency [11] | Potency [16] | Potency [12] | Potency [17]
active: Potency [6] 11.9 µM | Potency [15] 3.09 µM | Potency [13] 3.01 µM

CCC(=O)O[C@@H]1C=C2CCC3C(CCC4(C)C3CC[C@@H]4OC(=O)CC)C2CC1 (stereo not given in full)
inactive: Potency [1] | Potency [2] | Potency [3] | Potency [4] | Potency [5] | Potency [6] | Potency [9] | Potency [14] | Potency [10] | Potency [11] | Potency [15] | Potency [13] | Potency [18]
active: Potency [12] 15.5 µM

C=CC(=O)NC(C)(C)CC(C)=O
active: Potency [15] 35.6 µM
inactive: Potency [1] | Potency [2] | Potency [3] | Potency [4] | Potency [5] | Potency [6] | Potency [9] | Potency [14] | Potency [10] | Potency [11] | Potency [12] | Potency [17] | Potency [13] | Potency [18]

CCCCCl
active: Potency [15] 18.3 µM | Potency [16] 41 µM | Potency [17] 57.9 µM
inactive: Potency [1] | Potency [2] | Potency [3] | Potency [4] | Potency [5] | Potency [6] | max activation [7] -0.159% | outcome [8] | Potency [19] | Potency [9] | Potency [10] | Potency [11] | Potency [13] | Potency [18]

COC(=O)Cc1ccccc1
inactive: Potency [1] | Potency [2] | Potency [3] | Potency [4] | Potency [5] | Potency [6] | Potency [9] | Potency [14] | Potency [10] | Potency [11] | Potency [15] | Potency [13] | Potency [18]

CON(C)C(=O)Nc1ccc(Cl)cc1
inactive: Potency [1] | Potency [2] | Potency [3] | Potency [4] | Potency [5] | Potency [9] | Potency [14] | Potency [10] | Potency [11] | Potency [15] | Potency [13] | Potency [18]
active: Potency [6] 48.6 µM | Potency [16] 39.9 µM | Potency [17] 7.1 µM

CN1CC[C@]23c4c5ccc(O)c4O[C@H]2[C@@H](O)CC[C@H]3[C@H]1C5
inactive: Potency [1] | Potency [2] | Potency [3] | Potency [4] | Potency [5] | Potency [6] | Potency [9] | Potency [14] | Potency [10] | Potency [11] | Potency [16] | Potency [12] | Potency [17] | Potency [13] | Potency [18]

C#CC(O)(C=CCl)CC (stereo not given)
inactive: Potency [1] | Potency [2] | Potency [3] | Potency [4] | Potency [5] | Potency [6] | Potency [9] | Potency [14] | Potency [10] | Potency [11] | Potency [15] | Potency [12] | Potency [17] | Potency [13] | Potency [18]

O=S(=O)(Cl)Cl
inactive: Potency [1] | Potency [2] | Potency [3] | Potency [4] | Potency [5] | Potency [6] | Potency [9] | Potency [14] | Potency [10] | Potency [11] | Potency [15] | Potency [12] | Potency [17] | Potency [13] | Potency [18]

OCC1CO1 (stereo not given)
inactive: Potency [1] | Potency [2] | Potency [3] | Potency [4] | Potency [5] | Potency [6] | Potency [9] | Potency [14] | Potency [10] | Potency [11] | Potency [15] | Potency [16] | Potency [12] | Potency [13] | Potency [18]

— PubChem BioAssay (Tox21)
